Read-out in test [1]: Monocyte Chemoattractant Protein-1 (MCP1), CCL2 (gene 6347)
As to the kind of experiment: BSK_SAg_MCP1: BioMAP Diversity Plus: SAg Assay for Monocyte Chemoattractant Protein-1 (MCP1) Biomarker Activity (AID 2283090). Conditions: primary human HUVEC with PBMC; actives raise or lower the signal. Summed up: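 Values derive from bidirectional fitting of ELISA-measured MCP1 against DMSO controls. Readings were taken 24 h after dosing human vascular endothelial cells co-cultured with peripheral blood mononuclear cells under superantigen stimulation.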

Read-out in test [2]: E-selectin (Homo sapiens) (UniProt P16581)
The experiment in a line: BSK_SAg_Eselectin: BioMAP Diversity Plus: SAg Assay for Eselectin Biomarker Activity (AID 2283091). Conditions: primary human HUVEC with PBMC; actives raise or lower the signal. Summed up: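 Human umbilical vein endothelial cells co-cultured with peripheral blood mononuclear cells, SAg system. E-selectin is measured by ELISA 24 h after dosing and fitted bidirectionally against DMSO. Cytotoxicity is checked by SRB staining of parallel cultures.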

Read-out in test [3]: Monokine induced gamma interferon (MIG), CXCL9 (gene 4283)
The experiment in a line: BSK_SAg_MIG: BioMAP Diversity Plus: SAg Assay for Monokine induced gamma interferon (MIG) Biomarker Activity (AID 2283092). The following applies: primary human HUVEC with PBMC; actives raise or lower the signal. Summed up: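 HUVEC plus human PBMC co-culture, chemicals dosed and MIG (CXCL9) quantified by ELISA at 24 h. Bidirectional curve fitting against DMSO as negative control and baseline, so both gain and loss of signal count as activity.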

Test [4] can be described thus: BSK_SAg_PBMCCytotoxicity: PBMC Cytotoxicity Assessment in the BioMAP Diversity Plus: SAg Assay (AID 2283093).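 For AC50: PBMC superantigen activated with SEB plus TSST-1 one hour after compound addition.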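 Note: fitted both ways against DMSO so a hit may be loss or gain of signal.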 Conditions: primary human HUVEC with PBMC. Summed up:
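PBMC viability by Alamar Blue reduction, fluorescence read at 546/580 nm after 6 h dye exposure. Cells were dosed 1 h before SEB plus TSST-1 activation (20 ng/mL final each), then held 90 h; endothelial/PBMC human co-culture.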

Read-out in test [5]: Interleukin-8 (IL8), CXCL8 (gene 3576)
The experiment in a line: BSK_SAg_IL8: BioMAP Diversity Plus: SAg Assay for Interleukin-8 (IL8) Biomarker Activity (AID 2283094). Conditions: primary human HUVEC with PBMC; actives raise or lower the signal. Put shortly: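 Primary human endothelial cells with PBMC, exposed 24 h; IL-8 determined by ELISA, analysed bidirectionally relative to DMSO.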

The nature of test [6]: BSK_SAg_Proliferation: Cell Proliferation Assessment in the BioMAP Diversity Plus: SAg Assay (AID 2283095).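 Note: relative cell number as total protein by SRB absorbance in sub-confluent culture.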 The following applies: primary human HUVEC with PBMC. Summed up: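 A human primary co-culture of umbilical vein endothelium and blood mononuclear cells receives compound; relative cell number is quantified at 96 h by SRB staining and 560 nm absorbance, with DMSO-referenced bidirectional curve fitting.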

Test [7] in a line: BSK_SAg_SRB: Viability Assessment in the BioMAP Diversity Plus: SAg Assay (AID 2283096).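 Note: cells read one day after compound addition; hits may be either gain or loss of signal compared with DMSO.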 The following applies: primary human HUVEC with PBMC. Put shortly:
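Compounds were added to a human vascular co-culture of umbilical vein endothelium and PBMC. After 24 h, parallel cultures were fixed with 10% TCA, stained with 0.1% sulforhodamine B and read at 560 nm. Gain or loss of signal was fitted relative to DMSO.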

Where “and” joins values, the source holds several entries; their conditions need not be identical. Identical values can stand only once. Some structures have more than one record in an assay (separate samples or runs), and their calls can disagree. Calls of active or inactive are those of the source. Rule for the calls: active = hit-call score of the fitted dose curve at least 0.9, where 1 is the maximum; inactive = score below 0.9.

This note sets out measurements from PubChem BioAssay (EPA / NIEHS).

Chain of E-selectin (Homo sapiens) (P16581 whole entry, looked up): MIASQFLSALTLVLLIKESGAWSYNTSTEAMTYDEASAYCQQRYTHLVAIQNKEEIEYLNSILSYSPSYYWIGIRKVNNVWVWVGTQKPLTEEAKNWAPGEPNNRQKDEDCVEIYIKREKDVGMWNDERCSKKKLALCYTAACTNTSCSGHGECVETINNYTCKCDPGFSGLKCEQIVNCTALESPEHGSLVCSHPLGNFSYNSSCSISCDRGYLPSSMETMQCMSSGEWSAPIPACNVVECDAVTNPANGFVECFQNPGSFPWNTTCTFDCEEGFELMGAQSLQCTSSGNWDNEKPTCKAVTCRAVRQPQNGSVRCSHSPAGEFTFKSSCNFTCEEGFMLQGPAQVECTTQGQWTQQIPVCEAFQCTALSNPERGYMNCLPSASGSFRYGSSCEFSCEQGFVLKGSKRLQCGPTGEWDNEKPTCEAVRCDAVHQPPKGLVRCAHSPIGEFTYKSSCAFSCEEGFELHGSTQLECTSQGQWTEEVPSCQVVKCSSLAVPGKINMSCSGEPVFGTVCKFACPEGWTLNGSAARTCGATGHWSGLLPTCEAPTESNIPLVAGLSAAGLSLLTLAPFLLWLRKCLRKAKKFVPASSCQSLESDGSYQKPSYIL

Regarding `COC(=O)CCC(F)(F)C(F)(F)C(F)(F)C(F)(F)F`, the outcome in test [1], in test [2], in test [3], in test [4], in test [5] and in test [6] was inactive. Also, the outcome in test [7] was inactive.

`C=CC(=O)OCC(F)(F)C(F)(F)C(F)(F)C(F)(F)C(F)(F)C(F)(F)C(F)(F)F`: the outcome in test [1], in test [2], in test [3], in test [4], in test [5] and in test [6] was inactive. Moreover, the outcome in test [7] was inactive. Besides, in test [6], the AC50 was 20 µM (active).

For `O=P(O)(O)OCCC(F)(F)C(F)(F)C(F)(F)C(F)(F)C(F)(F)C(F)(F)F`, the outcome in test [1], in test [2], in test [3], in test [4], in test [5] and in test [6] was inactive. For the same compound, the result in test [7] was inactive.

Take `O=C(Cl)C(F)(F)C(F)(F)C(F)(F)C(F)(F)C(F)(F)C(F)(F)C(F)(F)C(F)(F)F`: the AC50 in test [1] is 44.8 µM (active) and 43.8 µM (active); in test [5], 42.7 µM (active); in test [7] it was 42.7 µM (active) and 42.8 µM (active) and 30 µM (active). The result in test [1], in test [2], in test [3], in test [4], in test [5] and in test [6] was inactive.

As for `O=C(O)C(F)(F)C(F)(F)C(F)(F)C(F)(F)C(F)(F)C(F)(F)C(F)(F)C(F)(F)C(F)(F)C(F)(F)C(F)(F)C(F)(F)F`, the outcome in test [1], in test [2], in test [3], in test [4], in test [5] and in test [6] was inactive. Further, the outcome in test [7] was inactive.

For `FC(F)(F)C(F)(F)C(F)(F)C(F)(F)C(F)(F)C(F)(F)C(F)(F)Br`, the result in test [1], in test [2], in test [3], in test [4], in test [5] and in test [6] was inactive. Besides, in test [7], the outcome was inactive.

In the case of `O[Si](c1ccccc1)(c1ccccc1)c1ccccc1`, the AC50 is 32.5 µM (active) in test [1]; 31 µM (active) in test [2]; 31.1 µM (active) in test [3]; 30.5 µM (active) in test [4]; 20 µM (active) in test [5]; 32.6 µM (active) in test [6]. For the same compound, the half-maximal activity concentration (AC50) in test [7] is 26.8 µM (active).

Turning to `FC(F)(F)C(F)(F)C(F)(F)C(F)(F)C(F)(F)C(F)(F)C(F)(F)I`, the result in test [1], in test [2], in test [3], in test [4], in test [5] and in test [6] was inactive. In addition, in test [7], the result was inactive.

`FC(F)(I)C(F)(F)C(F)(F)C(F)(F)I`: the outcome in test [1], in test [2], in test [3], in test [4], in test [5] and in test [7] was inactive. The AC50 in test [2] was 44.1 µM (active); in test [4], 46.9 µM (active) and 50.1 µM (active); in test [5], 30 µM (active); in test [6], 54.2 µM (active) and 54.1 µM (active) and 46.5 µM (active).

Turning to `FC(F)(F)C(F)(F)C(F)(F)C(F)(F)C(F)(F)CCI`, the outcome in test [1], in test [2], in test [3], in test [4], in test [5] and in test [6] was inactive. The result in test [7] was inactive. The AC50 in test [6] is 44 µM (active).

Consider `Cc1ccc(S(=O)(=O)OCC(F)(F)C(F)(F)C(F)(F)C(F)(F)C(F)(F)C(F)F)cc1`, for which the outcome in test [1], in test [2], in test [3], in test [4], in test [5] and in test [6] was inactive. Moreover, the concentration at half-maximal activity (AC50) in test [7] is 44 µM (active) and 37.4 µM (active).

With `C=C(C)C(=O)OCC(F)(F)C(F)(F)C(F)(F)C(F)(F)C(F)(F)C(F)(F)C(F)(F)F`, the result in test [1], in test [2], in test [3], in test [4], in test [5] and in test [6] was inactive. In addition, in test [7], the result was inactive.

As to `FC(F)(F)C(F)(F)C(F)(F)N(C(F)(F)C(F)(F)C(F)(F)F)C(F)(F)C(F)(F)C(F)(F)F`, the outcome in test [1], in test [2], in test [3], in test [4], in test [5] and in test [6] was inactive. In test [7], the result was inactive.

In the case of `C=CC(F)(F)C(F)(F)C(F)(F)C(F)(F)C(F)(F)C(F)(F)C(F)(F)C(F)(F)C=C`, the result in test [1], in test [2], in test [3], in test [4], in test [5] and in test [6] was inactive. Moreover, the result in test [7] was inactive.

With `CCCCCCOC(=O)c1ccccc1O`, the AC50 in test [1] was 27.6 µM (active) and 45.1 µM (active); in test [2] it was 38.3 µM (active) and 39.5 µM (active); in test [4] it was 36.9 µM (active) and 44.8 µM (active); in test [5], 38.2 µM (active); in test [6], 38.7 µM (active) and 45.4 µM (active); in test [7] it was 42.4 µM (active). The outcome in test [3], in test [5] and in test [7] was inactive.

`C=CC(=O)OCC(F)(F)C(F)(F)C(F)(F)C(F)(F)COC(=O)C=C`: the half-maximal activity concentration (AC50) is 27.9 µM (active) and 25.1 µM (active) in test [1]; 15.5 µM (active) and 15.3 µM (active) in test [2]; 20.6 µM (active) and 20.9 µM (active) in test [3]; 28.9 µM (active) and 30 µM (active) in test [4]; 16.8 µM (active) and 25 µM (active) in test [5]; 8.2 µM (active) and 8.47 µM (active) in test [6]. Further, the AC50 in test [7] is 44.6 µM (active) and 46.9 µM (active).

Take `OCCCC(F)(F)C(F)(F)C(F)(F)C(F)(F)C(F)(F)C(F)(F)C(F)(F)F`: the half-maximal activity concentration (AC50) in test [1] was 43.2 µM (active) and 46.3 µM (active); in test [2], 44.2 µM (active) and 38.8 µM (active); in test [3] it was 54 µM (active) and 50.8 µM (active); in test [4], 14.4 µM (active) and 14.8 µM (active); in test [5], 23.3 µM (active) and 50.1 µM (active); in test [6], 16.8 µM (active) and 16.3 µM (active). The AC50 in test [7] was 51.4 µM (active) and 44.9 µM (active).

For the compound `O=C(O)C(F)(F)C(F)(F)C(F)(F)C(F)(F)C(F)(F)C(F)(F)C(F)(F)C(F)(F)Cl`, the AC50 in test [1] is 45.9 µM (active) and 50.4 µM (active); in test [5], 48.8 µM (active) and 50.1 µM (active); in test [6], 54.5 µM (active); in test [7], 48.1 µM (active) and 45.1 µM (active). The result in test [2], in test [3], in test [4] and in test [6] was inactive.
